Sampled rows, rich in hits. Any-hit rate of the full collection: about 1.2%.
Avidin fluor – compound fluoresces at 488/530 nm on avidin beads | compound fluorescence 488/530 nm, flow cytometry; active compounds read high | fluorescence (KMESF) at 10 µM | actives 0.38% (n = 220,000); in the data active means fluorescence above about 47
RGS16-Gao – modulates binding between human RGS16 and Galphao; O15492+P09471; bead-based flow cytometry RGS16-Galphao binding, fluorescence; actives lie on both sides; binding response (% of control), % at 10 µM; actives 0.38% (n = 220,000); AID 1441; call rule not given here;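 further: Galphao activated by GDP with aluminum fluoride before binding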
Target sequence (O15492 whole entry, looked up): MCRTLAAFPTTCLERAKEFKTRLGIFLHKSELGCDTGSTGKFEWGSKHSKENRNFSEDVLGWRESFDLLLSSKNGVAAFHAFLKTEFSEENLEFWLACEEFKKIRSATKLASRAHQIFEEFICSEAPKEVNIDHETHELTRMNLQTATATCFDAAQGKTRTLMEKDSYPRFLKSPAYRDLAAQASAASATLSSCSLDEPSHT
Target sequence (P09471 whole entry, looked up): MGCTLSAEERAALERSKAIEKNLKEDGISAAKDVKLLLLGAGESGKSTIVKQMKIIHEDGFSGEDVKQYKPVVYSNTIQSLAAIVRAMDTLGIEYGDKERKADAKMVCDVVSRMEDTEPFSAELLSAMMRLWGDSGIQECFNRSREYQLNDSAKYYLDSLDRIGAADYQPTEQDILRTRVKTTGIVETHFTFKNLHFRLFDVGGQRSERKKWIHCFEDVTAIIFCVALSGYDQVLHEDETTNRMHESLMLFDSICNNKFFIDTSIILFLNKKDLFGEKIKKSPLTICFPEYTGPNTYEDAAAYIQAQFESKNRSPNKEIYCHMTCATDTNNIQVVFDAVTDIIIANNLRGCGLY
RGS4-Gao reg – modulates binding of RGS4 to human Galphao; P09471; Multiplexed bead flow cytometry; actives lie on both sides; binding response (% of control), % at 10 µM; actives 0.33% (n = 220,000); in the data active means binding response below about 49% or above about 150%; inactive means in between;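 further: fluorescent Galphao activated with aluminum fluoride binding bead-coupled RGS4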
Target sequence (P09471 whole entry, looked up): as above
RGS7-Gao reg – human RGS7-Galphao interaction regulation; P09471; Multiplexed bead flow cytometry, RGS7-Galphao binding; actives lie on both sides; binding response (% of control), % at 10 µM; actives 0.35% (n = 220,000); AID 1439; in the data active means binding response below about 49% or above about 150%; inconclusive means no clear call, values can overlap the other calls; inactive means in between;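 further: fluorescent Galphao held in activated GDP-AlF4 state binding bead-coupled RGS7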
GSH fluor – GSH bead compound fluorescence profile. GSH beads flow cytometry, compound fluorescence 488/530 nm; active compounds read high. fluorescence (KMESF) at 10 µM. actives 0.25% (n = 190,000). AID 1776; in the data active means fluorescence above about 89;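 further: glutathione beads carrying GST-tagged Bcl family fusion proteins plus one bare bead set; values are compound well signal with DMSO vehicle wells as background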
RGS8-Gao – modulates binding of RGS8 to human Galphao | response (percent of control binding), % at 10 µM | actives 0.34% (n = 220,000) | AID 1423 | multiplexed bead flow cytometry; actives lie on both sides | P09471; in the data active means response below about 60% or above about 140%; inactive means in between;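 further: Galphao activated as the GDP aluminium fluoride complex binding bead-coupled RGS8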
Active calls of the source: *; u = inconclusive; x = not tested or not shown.

SMILES	Avidin fluor	RGS16-Gao	RGS4-Gao reg	RGS7-Gao reg	GSH fluor	RGS8-Gao
O=C1c2ccccc2C(=O)N1CCc1nc2ccccc2c(=O)n1CCCn1ccnc1	8	119.7	108.1	104.0	272*	105.2
Fc1ccc(NC(=S)N/N=C/c2ccc(F)c(F)c2)cc1	80*	110.2	105.7	130.4	22	101.6
COc1cc2c(C)nc3c(c(C)nn3-c3ccccc3)c2cc1OC	5	108.7	97.8	84.9	16	92.0
Cc1ccc(C#CC[N+](C)(C)CC#Cc2ccccc2)cc1	12	103.4	107.7	104.0	25	103.3
O=C(NC(=S)NNS(=O)(=O)c1ccc(Cl)cc1)c1cccnc1	10	97.2	101.0	101.4	11	99.7
Cc1ccc(C)c(-c2nc3cc(N)ccc3o2)c1	61*	90.4	100.6	106.0	14	96.6
COc1ccc(NC(=O)COC(C)=O)cc1Cl	3	100.5	104.4	102.6	10	101.9
CC1(C)CC(=O)C=C(Nc2ccccc2F)C1	8	107.2	105.9	101.3	267*	102.7
Cc1nn(Cc2cccc(C(=O)NCC(C)C)c2)c(C)c1Br	6	96.3	115.5	112.0	148*	102.0
O=[N+]([O-])c1cc(C(F)(F)F)c(Cl)cc1N1CCN(CCO)CC1	22	99.3	102.6	99.6	15	101.9
O=C(N/N=C\c1ccc(Cl)s1)c1ccc(Cn2cccn2)o1	2	99.0	95.6	98.2	7	99.7
Oc1ccc(N=Cc2ccc(-c3cccs3)s2)cc1	47*	102.0	104.5	105.5	10	98.7
CCOC(=O)c1[nH]c2ccccc2c1NC(=O)CCN1CCN(C(=O)OCC)CC1	132*	97.7	111.6	135.6	36	99.2
Cc1nc2nc[nH]n2c(=O)c1CCC(C)C	7	97.2	94.5	89.5	53	99.9
CCCC(=O)Nc1nc(C)c(-c2csc(Nc3cc(OC)ccc3OC)n2)s1	80*	102.5	106.7	121.2	22	100.7
CC(=O)c1cn(CCC(C)C)c(=O)[nH]c1=O	6	102.2	101.0	99.5	8	100.5
COC(=O)c1c(NC(NC(=O)c2ccccc2)(C(F)(F)F)C(F)(F)F)sc2c1CCN(C)C2	6	111.8	102.3	102.2	20	101.1
Cc1nc(C(=O)N/N=C/c2[nH]ncc2Br)cs1	6	101.7	103.7	u	x	101.8
O=C(NCc1ccco1)C(NS(=O)(=O)c1cccc2nsnc12)c1ccccc1 (configuration not stated)	52*	97.7	99.1	107.8	21	99.5
COc1ccc(C(=O)Nc2c(C(C)(C)C)nn(C)c2C(C)(C)C)cc1	8	120.4	122.4	u	x	111.8
Cc1nc([N+](=O)[O-])c(Br)n1CC(=O)c1ccc2ccccc2c1	50*	104.2	98.3	108.1	38	100.7
Cc1nn(-c2ccccc2)c(C)c1NC(=O)Cc1cccs1	6	58.1	55.8	55.0	17	67.9
CCOC(=O)N1CCN(Cc2cc(=O)oc3ccc(Cl)cc23)CC1	7	101.8	101.6	101.7	267*	101.8
N#Cc1c(N)oc(-c2ccccc2)c1-c1ccccc1	10	99.3	100.0	98.0	268*	101.2
COc1ccc(N(C)C(=O)c2onc3c2CCCC3)cc1	2	55.9	98.3	95.9	10	89.7
SMILES	Avidin fluor	RGS16-Gao	RGS4-Gao reg	RGS7-Gao reg	GSH fluor	RGS8-Gao
O=C(CCC1CCCCC1)Nc1ccc(C(=O)c2ccncc2)cc1	8	97.1	99.4	103.1	17	101.4
Cc1ccc(S(=O)(=O)Nc2nonc2C)cc1	4	28.7	38.4*	31.3*	33	34.3*
C=CCOC(=O)C1=C[C@@H](c2ccc(Br)cc2)C[C@@H](OCc2ccc(CO)cc2)O1	5	93.5	97.2	101.1	17	97.6
CSC(=S)N/N=C(\C)c1ccccc1	14	93.7	100.3	108.8	14	96.2
CCC(C)C(=O)Nn1c(C2CC2)nc2cc(OC)c(OC)cc2c1=O (configuration not stated)	12	93.4	90.6	u	11	94.9
O=C(CN1C(=O)NC2(CCCCCC2)C1=O)N1CCN(S(=O)(=O)c2ccc(Cl)cc2)CC1	49*	91.0	99.2	106.8	22	94.2
CCNC(=S)NNC(=O)c1cc(Br)cs1	6	61.5	102.6	100.7	20	93.5
Cc1cccc(-c2c3c(=O)n(C)c(=O)n(C)c3cn2CC2CCCO2)c1 (configuration not stated)	6	86.5	83.6	99.0	261*	92.6
COc1ccc(CN2CCN(Cc3ccon3)CC2CCO)c(C)c1C (configuration not stated)	5	101.4	102.8	u	x	101.4
CCOC(=O)c1cc(-c2ccc(C)cc2)n(CCC(=O)NC(C)CC)c1C (configuration not stated)	64*	102.3	102.2	104.7	19	100.3
Cc1onc(-c2ccccc2)c1C(=O)Nc1ccncc1	50*	104.3	99.7	109.4	12	101.0
COc1ccc(CNS(=O)(=O)c2cccc(S(=O)(=O)N3CCOCC3)c2)cc1	8	103.1	97.0	101.2	37	102.9
COc1ccc(-c2cc(-c3ccco3)[nH]c(=O)c2C#N)cc1OC	6	101.3	105.5	u	x	101.6
S=C1COC(c2ccccc2)N1c1ccccc1 (configuration not stated)	5	91.6	88.6	92.0	142*	100.7
CCc1nnc(NC(=O)C2CCCN2C(=O)NC2CCCCC2)s1 (configuration not stated)	8	99.8	101.7	102.3	262*	100.3
CS(=O)(=O)N1CCN(C(=O)c2cccnc2)CC1	7	83.3	87.5	96.7	67	96.0
CC(=O)Nc1nc(CC(C)C)cc(-c2ccco2)c1C#N	57*	101.9	104.8	108.9	21	100.6
O=C(NCCc1cnn(-c2ccccc2)c1)c1cc(COc2c(F)cccc2F)on1	13	110.2	106.8	103.5	15	103.0
CCCCN1C(=O)N(C)C2C1N(C)C(=O)N2CCCC (configuration not stated)	5	123.8	104.7	103.0	130*	106.4
Cc1[nH]c(C)c2c(=O)[nH]ncc12	8	95.9	96.4	u	x	97.6
CN1CCN(NC(=O)c2ccc(Cl)c(S(=O)(=O)Nc3ccc(Cl)cc3)c2)CC1	15	109.8	115.7	u	x	99.4
CCN(CC)C(=O)C[n+]1cccc(/C=N/O)c1	4	111.9	101.5	97.1	8	103.2
CN(C)c1ccc(C2NCCS2)cc1 (configuration not stated)	9	21.1*	15.2*	27.4*	11	47.0*
